Assay results from PubChem BioAssay (NCATS).
Records with an inconclusive call do not appear. A number with no mark means an inactive call. Activity calls are given as the source filed them. Calls come from the whole dose curve; as a rule, active = well fitted inhibition curve with a large enough effect; inconclusive = small, poorly fitted or top-dose-only effect; inactive = no such curve, though single readings can be large or run the other way.

Molecular target: Rap guanine nucleotide exchange factor 4 (Homo sapiens) (UniProt Q8WZA2)
Sequence (Q8WZA2 whole entry, looked up): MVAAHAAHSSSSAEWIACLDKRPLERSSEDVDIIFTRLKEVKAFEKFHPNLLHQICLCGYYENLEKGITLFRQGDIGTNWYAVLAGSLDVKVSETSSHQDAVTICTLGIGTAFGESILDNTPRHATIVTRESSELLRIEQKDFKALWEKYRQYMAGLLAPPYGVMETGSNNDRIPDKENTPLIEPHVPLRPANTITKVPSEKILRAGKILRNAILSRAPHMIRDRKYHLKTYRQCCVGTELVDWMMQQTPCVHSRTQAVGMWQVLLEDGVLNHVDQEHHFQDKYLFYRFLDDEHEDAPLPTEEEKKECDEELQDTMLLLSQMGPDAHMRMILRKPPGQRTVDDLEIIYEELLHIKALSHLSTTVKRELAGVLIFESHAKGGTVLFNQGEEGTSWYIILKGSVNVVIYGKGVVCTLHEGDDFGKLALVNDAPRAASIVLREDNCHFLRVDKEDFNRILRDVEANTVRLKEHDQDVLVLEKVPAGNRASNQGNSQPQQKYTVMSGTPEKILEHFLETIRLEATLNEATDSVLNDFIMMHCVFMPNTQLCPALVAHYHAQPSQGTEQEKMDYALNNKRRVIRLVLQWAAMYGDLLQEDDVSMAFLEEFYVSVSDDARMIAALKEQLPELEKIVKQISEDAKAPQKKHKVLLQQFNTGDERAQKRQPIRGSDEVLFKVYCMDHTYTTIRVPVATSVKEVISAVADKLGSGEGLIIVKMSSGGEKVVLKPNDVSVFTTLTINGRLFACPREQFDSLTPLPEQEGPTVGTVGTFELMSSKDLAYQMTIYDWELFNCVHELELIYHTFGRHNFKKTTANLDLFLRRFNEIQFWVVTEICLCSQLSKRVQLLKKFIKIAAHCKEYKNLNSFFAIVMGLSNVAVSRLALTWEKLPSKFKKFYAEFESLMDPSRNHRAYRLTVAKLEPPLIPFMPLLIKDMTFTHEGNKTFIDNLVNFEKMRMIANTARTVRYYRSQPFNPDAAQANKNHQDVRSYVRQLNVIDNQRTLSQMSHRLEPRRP
Experiment: Confirmatory qHTS for antagonist of cAMP-regulated guanine nucleotide exchange factor 4 (EPAC2) (AID 1645885); note: nearly all actives have a fitted effect of over 25% in size; note: potency is the fitted concentration of half-maximal effect; for activity change, negative = inhibition: % is set by controls: 0 for no effect and ±100 for the full control effect
Settings: EPAC2 Rap1B-BODIPY-GDP exchange fluorescence, biochemical; series mostly up to 12.7 µM; activity change, negative = inhibition: at the top concentration

| SMILES | activity change, negative = inhibition | outcome | Potency |
| --- | --- | --- | --- |
| COC(=O)c1cc(OC)nc2ccc(Br)cc12 | 9.04% [at 114 µM] | – | – |
| C=CCc1cc(/C=C/c2nc(O)c([N+](=O)[O-])c(=O)[nH]2)cc(OC)c1O | -13% [at 114 µM] | – | – |
| COc1ccc2nc(N3CCN(C(=O)C4CC4)CC3)sc2c1 | – | inactive [at 12.7 µM] | – |
| O=C(O)CN1C(=O)/C(=C\c2ccccc2OCc2ccc(Cl)cc2Cl)SC1=S | -16.9% | – | – |
| NS(=O)(=O)c1ccc(-c2cccc(/C=C3\SC(=O)NC3=O)c2)cc1 | 16.2% [at 114 µM] | – | – |
| O=C(Nc1cc(C(=O)Nc2ccccc2C(=O)O)cc(C(=O)Nc2ccccc2C(=O)O)c1)c1ccccc1 | 6.12% | – | – |
| Cc1cc(S(=O)(=O)Nc2ccccc2C)ccc1F | – | – | 13.5 µM (active) |
| COc1ccc(NC(=O)c2ccc(NC3=NC4CS(=O)(=O)CC4S3)cc2)cc1 (stereo not given) | -0.159% | – | – |
| COc1cc2ccccc2cc1C(=O)N1CC(C)CC(C)C1 (stereo not given) | -13.9% | – | – |
| COc1cc(/C=C2\SC(=S)N(NS(=O)(=O)c3ccccc3)C2=O)ccc1O | 1.89% [at 114 µM] | – | – |
| O=C1c2ccccc2S(=O)(=O)c2cc(N3CCC4(CC3)OCCO4)ccc21 | – | – | 84.9 µM (active) |
| O=c1oc(-c2ccccc2)c(-c2ccccc2)c2ccccc12 | – | inactive | – |
| CCOC(=O)Cn1c(=O)oc2cc(S(=O)(=O)Nc3c(C)cc(C)cc3C)ccc21 | -9.49% | – | – |
| CC1Cc2nc(SCC(=O)NCc3ccccc3)n(Cc3ccccc3)c(=O)c2S1 (stereo not given) | -1.59% | – | – |
| Cc1[nH]n(-c2ccccc2)c(=O)c1C(c1cc(Cl)ccc1O)c1c(C)[nH]n(-c2ccccc2)c1=O | -5.15% | – | – |
| CN(CC(=O)Nc1cccc(F)c1)C(=O)CN1c2cccc3cccc(c23)S1(=O)=O | -11.9% [at 114 µM] | – | – |
| CCc1nnc(NS(=O)(=O)c2ccc(NC(=S)NC(=O)/C=C/c3ccccc3)cc2)s1 | -52.5% [at 114 µM] | – | – |
| CCN1C/C(=C/c2ccc(N3CCOCC3)cc2)C(=O)/C(=C/c2ccc(N3CCOCC3)cc2)C1 | – | – | 67.5 µM (active) |
| COC(=O)C1(Cc2ccccc2)NC(c2ccc(F)cc2)C2C(=O)N(C)C(=O)C21 (stereo not given) | 4.15% | – | – |
| O=C1NC(=Nc2ccccc2Cl)S/C1=C\c1cccc([N+](=O)[O-])c1O | 143% [at 114 µM] | – | – |

| SMILES | activity change, negative = inhibition | outcome | Potency |
| --- | --- | --- | --- |
| Cc1ccccc1N(CC(=O)NC1CCCC1)C(=O)c1csnn1 | -9.08% | – | – |
| CCOC(=O)C1=C(C)N=C2SC=C(C)N2C1c1ccc(OC)cc1 (stereo not given) | -23.6% [at 114 µM] | – | – |
| COc1nc(C)cc(C)c1S(=O)(=O)c1ccccc1C | – | inactive | – |
| CC1(C)Cc2ccccc2-c2nnc(-c3ccc4ccccc4n3)n21 | 5.25% [at 114 µM] | – | – |
| CC(C)CCNC1c2ccccc2C(=O)N1Cc1ccccc1 (stereo not given) | -6.88% | – | – |
| O=C(CCC1CCCC1)Nc1ccc([N+](=O)[O-])cn1 | -4.35% [at 114 µM] | – | – |
| COc1cccc(C2=NN(C(C)=O)C(c3cccs3)C2)c1 (stereo not given) | 24.6% [at 114 µM] | – | – |
| CCOc1ccc(N2C(=O)Nc3ccccc3C2(O)C(=O)NCc2ccc(C)cc2)cc1 (stereo not given) | -4.34% | – | – |
| CCOc1cc(/C=N/Nc2ccc(S(=O)(=O)Nc3ccccc3C(=O)O)cc2[N+](=O)[O-])cc(Cl)c1O | -13.4% [at 114 µM] | – | – |
| COc1cc(/C=C2\SC(=O)N(c3ccccc3Cl)C2=O)cc([N+](=O)[O-])c1O | – | – | 42.6 µM (active) |
| CC1S/C(=N/N=C2CCC(C(C)(C)C)CC2)NC1=O (stereo not given) | -19.5% | – | – |
| CC(=O)c1cccc(OC(=O)C2=CC=CN3CCS(=O)(=O)N=C23)c1 | -18.9% [at 114 µM] | – | – |
| COc1ccccc1Cn1c(=O)oc2ccc(C)cc21 | 35% [at 114 µM] | – | – |
| O=C(NC1CCC(O)CC1)c1cccc2cccnc12 (stereo not given) | -11.5% [at 114 µM] | – | – |
| O=C(c1ccccc1[N+](=O)[O-])N1CCN(c2ccc(N3CCOCC3)nn2)CC1 | -6.82% [at 114 µM] | – | – |
| CN(Cc1ccccc1N1CCCC1)C(=O)c1cc2ccccc2o1 | -13.2% | – | – |
| CC1CCC2=NN(C(=O)c3ccco3)C(O)(C(F)(F)F)C2C1 (stereo not given) | -15.1% | – | – |
| CCOc1cc(C2C3=C(CC(C)(C)CC3=O)N(CCOC)C3=C2C(=O)CC(C)(C)C3)ccc1O | -10.5% [at 114 µM] | – | – |
| Nc1[nH]c(C(=O)c2ccccc2)c(-c2ccccc2C(F)(F)F)c1C(=O)NCCc1cccs1 | -3.57% [at 114 µM] | – | – |
| CCCCCC1CCC(c2ccc(C(N)=O)cc2)CC1 (stereo not given) | -16.1% [at 114 µM] | – | – |

Molecular target: Rap guanine nucleotide exchange factor 3 (Homo sapiens) (UniProt O95398)
Sequence (O95398 whole entry, looked up): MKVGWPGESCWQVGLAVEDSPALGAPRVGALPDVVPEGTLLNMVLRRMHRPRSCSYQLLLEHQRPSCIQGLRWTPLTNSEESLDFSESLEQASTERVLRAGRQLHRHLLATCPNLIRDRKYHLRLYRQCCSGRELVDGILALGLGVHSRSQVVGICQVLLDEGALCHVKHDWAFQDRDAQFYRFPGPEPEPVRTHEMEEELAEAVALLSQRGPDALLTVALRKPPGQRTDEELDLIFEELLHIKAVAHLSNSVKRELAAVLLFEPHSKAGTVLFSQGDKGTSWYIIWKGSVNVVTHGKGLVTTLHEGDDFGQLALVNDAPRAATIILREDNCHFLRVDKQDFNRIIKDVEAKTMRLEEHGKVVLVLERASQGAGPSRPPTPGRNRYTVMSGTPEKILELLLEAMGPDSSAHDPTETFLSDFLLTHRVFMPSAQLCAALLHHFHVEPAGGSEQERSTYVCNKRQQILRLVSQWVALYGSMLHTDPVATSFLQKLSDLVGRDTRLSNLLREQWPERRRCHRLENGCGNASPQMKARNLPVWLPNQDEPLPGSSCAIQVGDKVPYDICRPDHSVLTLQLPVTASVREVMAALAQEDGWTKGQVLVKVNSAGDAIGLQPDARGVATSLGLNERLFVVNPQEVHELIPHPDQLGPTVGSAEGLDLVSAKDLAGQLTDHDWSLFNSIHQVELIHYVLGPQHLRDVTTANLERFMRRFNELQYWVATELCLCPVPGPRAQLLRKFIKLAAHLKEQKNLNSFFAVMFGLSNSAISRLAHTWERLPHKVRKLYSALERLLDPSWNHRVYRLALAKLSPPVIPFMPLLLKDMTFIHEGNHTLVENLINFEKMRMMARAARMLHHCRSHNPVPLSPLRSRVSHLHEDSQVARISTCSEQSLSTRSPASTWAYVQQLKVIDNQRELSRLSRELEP
Experiment: Counterscreen qHTS for antagonist of cAMP-regulated guanine nucleotide exchange factor 3 (EPAC1) (AID 1645888);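 note: fluorescence loss as bound BODIPY-GDP is released from Rap1B; % of control where 0% means no effect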
Settings: Rap1B-BODIPY-GDP nucleotide exchange, fluorescence; series mostly up to 154 µM; activity change, negative = inhibition: at the top concentration
Procedure, shortened: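 Rap1B-BODIPY-GDP 250 nM + GDP 50 uM; cpds 7-pt, final 9.74 nM–152 uM (activator mode) or from 7.32 nM upwards (inhibitor mode); RT; FI 480/540 nm at 5 and 30 min, then ± cAMP, reread.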

| SMILES | activity change, negative = inhibition |
| --- | --- |
| COC(=O)c1cc(OC)nc2ccc(Br)cc12 | 8.73% |
| C=CCc1cc(/C=C/c2nc(O)c([N+](=O)[O-])c(=O)[nH]2)cc(OC)c1O | -8.01% |
| COc1ccc2nc(N3CCN(C(=O)C4CC4)CC3)sc2c1 | 31.7% |
| O=C(O)CN1C(=O)/C(=C\c2ccccc2OCc2ccc(Cl)cc2Cl)SC1=S | -18.8% [at 30.8 µM] |
| NS(=O)(=O)c1ccc(-c2cccc(/C=C3\SC(=O)NC3=O)c2)cc1 | -7.47% |
| O=C(Nc1cc(C(=O)Nc2ccccc2C(=O)O)cc(C(=O)Nc2ccccc2C(=O)O)c1)c1ccccc1 | 11.5% [at 30.8 µM] |
| Cc1cc(S(=O)(=O)Nc2ccccc2C)ccc1F | -13% |
| COc1ccc(NC(=O)c2ccc(NC3=NC4CS(=O)(=O)CC4S3)cc2)cc1 (stereo not given) | -1.99% [at 30.8 µM] |
| COc1cc2ccccc2cc1C(=O)N1CC(C)CC(C)C1 (stereo not given) | 1.39% [at 30.8 µM] |
| COc1cc(/C=C2\SC(=S)N(NS(=O)(=O)c3ccccc3)C2=O)ccc1O | 21.6% |
| O=C1c2ccccc2S(=O)(=O)c2cc(N3CCC4(CC3)OCCO4)ccc21 | 9.17% |
| O=c1oc(-c2ccccc2)c(-c2ccccc2)c2ccccc12 | 10.1% |
| CCOC(=O)Cn1c(=O)oc2cc(S(=O)(=O)Nc3c(C)cc(C)cc3C)ccc21 | -16.5% [at 30.8 µM] |
| CC1Cc2nc(SCC(=O)NCc3ccccc3)n(Cc3ccccc3)c(=O)c2S1 (stereo not given) | 0.448% [at 30.8 µM] |
| Cc1[nH]n(-c2ccccc2)c(=O)c1C(c1cc(Cl)ccc1O)c1c(C)[nH]n(-c2ccccc2)c1=O | 0.214% |
| CN(CC(=O)Nc1cccc(F)c1)C(=O)CN1c2cccc3cccc(c23)S1(=O)=O | 10.7% |
| CCc1nnc(NS(=O)(=O)c2ccc(NC(=S)NC(=O)/C=C/c3ccccc3)cc2)s1 | 6.15% |
| CCN1C/C(=C/c2ccc(N3CCOCC3)cc2)C(=O)/C(=C/c2ccc(N3CCOCC3)cc2)C1 | 129% |
| COC(=O)C1(Cc2ccccc2)NC(c2ccc(F)cc2)C2C(=O)N(C)C(=O)C21 (stereo not given) | 4.27% [at 30.8 µM] |
| O=C1NC(=Nc2ccccc2Cl)S/C1=C\c1cccc([N+](=O)[O-])c1O | -10.1% |

| SMILES | activity change, negative = inhibition |
| --- | --- |
| Cc1ccccc1N(CC(=O)NC1CCCC1)C(=O)c1csnn1 | -9.99% [at 30.8 µM] |
| CCOC(=O)C1=C(C)N=C2SC=C(C)N2C1c1ccc(OC)cc1 (stereo not given) | -16.3% |
| COc1nc(C)cc(C)c1S(=O)(=O)c1ccccc1C | -6.68% |
| CC1(C)Cc2ccccc2-c2nnc(-c3ccc4ccccc4n3)n21 | 11.3% |
| CC(C)CCNC1c2ccccc2C(=O)N1Cc1ccccc1 (stereo not given) | -10.7% [at 30.8 µM] |
| O=C(CCC1CCCC1)Nc1ccc([N+](=O)[O-])cn1 | 7.42% |
| COc1cccc(C2=NN(C(C)=O)C(c3cccs3)C2)c1 (stereo not given) | 6.36% |
| CCOc1ccc(N2C(=O)Nc3ccccc3C2(O)C(=O)NCc2ccc(C)cc2)cc1 (stereo not given) | -5.47% [at 30.8 µM] |
| CCOc1cc(/C=N/Nc2ccc(S(=O)(=O)Nc3ccccc3C(=O)O)cc2[N+](=O)[O-])cc(Cl)c1O | -20.6% |
| COc1cc(/C=C2\SC(=O)N(c3ccccc3Cl)C2=O)cc([N+](=O)[O-])c1O | 10.2% |
| CC1S/C(=N/N=C2CCC(C(C)(C)C)CC2)NC1=O (stereo not given) | 2.96% [at 30.8 µM] |
| CC(=O)c1cccc(OC(=O)C2=CC=CN3CCS(=O)(=O)N=C23)c1 | -8.04% |
| COc1ccccc1Cn1c(=O)oc2ccc(C)cc21 | 2.69% |
| O=C(NC1CCC(O)CC1)c1cccc2cccnc12 (stereo not given) | 4.25% |
| O=C(c1ccccc1[N+](=O)[O-])N1CCN(c2ccc(N3CCOCC3)nn2)CC1 | 16.5% |
| CN(Cc1ccccc1N1CCCC1)C(=O)c1cc2ccccc2o1 | -10.5% [at 30.8 µM] |
| CC1CCC2=NN(C(=O)c3ccco3)C(O)(C(F)(F)F)C2C1 (stereo not given) | -9.1% [at 30.8 µM] |
| CCOc1cc(C2C3=C(CC(C)(C)CC3=O)N(CCOC)C3=C2C(=O)CC(C)(C)C3)ccc1O | 6.25% |
| Nc1[nH]c(C(=O)c2ccccc2)c(-c2ccccc2C(F)(F)F)c1C(=O)NCCc1cccs1 | -7.72% |
| CCCCCC1CCC(c2ccc(C(N)=O)cc2)CC1 (stereo not given) | 9.85% |
